Activity calls are given as the source filed them. How the source made its calls: active means hit-call score of the fitted dose curve at least 0.9, where 1 is the maximum; inactive means score below 0.9.
These molecules were tested against CCAAT/enhancer-binding protein beta (Homo sapiens) (UniProt P17676) (assay: ATG_C_EBP_CIS: Attagene CIS-FACTORIAL HepG2 Assay for human CCAAT/Enhancer Binding Protein (C/EBP) beta (AID 2282927)). Conditions: HepG2 Attagene cis-factorial transcription factor reporter; actives raise or lower the signal.
CCAAT/enhancer-binding protein beta (Homo sapiens), sequence (P17676 whole entry, looked up): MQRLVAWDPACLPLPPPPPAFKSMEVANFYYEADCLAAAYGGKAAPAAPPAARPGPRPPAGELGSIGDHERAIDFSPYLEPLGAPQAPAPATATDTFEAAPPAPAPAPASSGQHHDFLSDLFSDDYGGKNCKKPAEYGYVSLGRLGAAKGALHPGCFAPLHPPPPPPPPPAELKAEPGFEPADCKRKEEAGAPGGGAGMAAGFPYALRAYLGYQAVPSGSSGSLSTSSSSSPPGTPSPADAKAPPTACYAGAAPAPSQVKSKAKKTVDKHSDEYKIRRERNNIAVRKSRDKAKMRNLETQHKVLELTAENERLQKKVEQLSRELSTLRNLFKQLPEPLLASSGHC
In short: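 HepG2 transiently transfected with multiplexed reporter units under cis-regulatory promoters reporting endogenous C/EBPb activity. After 24 h exposure, reporter mRNA assayed by RT-PCR, fluorescent labelling, HpaI digestion and capillary electrophoresis; bidirectional fitting versus DMSO.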
C=C(C)C(=O)OCCO was tested, and the outcome was “inactive”. In the case of C1=Cc2ccccc2C1, the outcome is reported as “inactive”. With CCOC(=O)CC the outcome was “inactive”. With CCC(=O)Oc1ccc(/C(CC)=C(\CC)c2ccc(OC(=O)CC)cc2)cc1 the outcome was “inactive”. CO[Si](CCC1CCC2OC2C1)(OC)OC (stereo not given) was tested, and the outcome was “inactive”. In the case of CCCCCC/C=C\CCCCCCCC(=O)O, the outcome is reported as “inactive”. In the case of Cc1cc(=O)n(-c2ccccc2)n1C, the outcome is reported as “inactive”. For FC(F)(F)C(=NOCC1OCCO1)c1ccc(Cl)cc1, the outcome was “inactive”. In the case of CCOC(=O)N1CCC(=C2c3ccc(Cl)cc3CCc3cccnc32)CC1, the outcome is reported as “inactive”. In the case of COc1cc(C)ccc1C(C)C, the outcome is reported as “inactive”. CCCCCCCOC(=O)CCC was tested, and the outcome was “inactive”. Cc1ccc(C(C)c2ccc(C)c(C)c2)cc1C was tested, and the outcome was “inactive”. For O=C(/C=C/C=C/c1ccc2c(c1)OCO2)N1CCCCC1, the outcome was “inactive”. For CC(C)=CCC[C@H](C)CCO, the outcome was “inactive”. For O=C1CCCCCCCCCCC(=O)OCCO1, the outcome was “inactive”. With COCC(C)N (stereo not given) the outcome was “inactive”. With CC(=O)[C@@]1(O)CC[C@H]2[C@@H]3C[C@H](C)C4=CC(=O)C=C[C@]4(C)[C@@]3(F)[C@@H](O)C[C@@]21C the outcome was “inactive”. CC(C)CC(O)Cc1ccccc1 (stereo not given) was tested, and the outcome was “inactive”. In the case of CCCCOCCOC(=O)COc1nc(Cl)c(Cl)cc1Cl, the outcome is reported as “inactive”. With COC(=O)/C=C\C(=O)O the outcome was “inactive”. In the case of C=C[Si](OC(C)=O)(OC(C)=O)OC(C)=O, the outcome is reported as “inactive”. For Cc1c(C)c([N+](=O)[O-])c(C(C)(C)C)c([N+](=O)[O-])c1C, the outcome was “inactive”. With O=[N+]([O-])C1(Br)COCOC1 the outcome was “inactive”. CC(C)=CC1CC(C)CCO1 (stereo not given) was tested, and the outcome was “inactive”. For Nc1ccc(-c2ccc(F)cc2)cc1, the outcome was “inactive”. For FC(F)=C(F)OC(F)(F)C(F)(F)C(F)(F)F, the outcome was “inactive”. For CCCOC(=O)CCCCC(=O)OCCC, the outcome was “inactive”. With OCCN(CCO)c1ccccc1 the outcome was “inactive”. In the case of O=C(O)c1cc(Cl)cc([N+](=O)[O-])c1Cl, the outcome is reported as “inactive”. For CCCCC(CC)COC(=O)c1ccccc1O (stereo not given), the outcome was “inactive”. For CCc1nccnc1C, the outcome was “inactive”. With CC(=O)Nc1ccc2c(c1)Cc1cc(NC(C)=O)ccc1-2 the outcome was “inactive”. OCCCS was tested, and the outcome was “inactive”. For Cc1cccc(OCCOc2cccc(C)c2)c1, the outcome was “inactive”. Cc1ccc([N+](=O)[O-])cc1S(=O)(=O)O was tested, and the outcome was “inactive”. In the case of COC(=O)c1cc(Cl)ccc1[N+](=O)[O-], the outcome is reported as “inactive”. In the case of Cc1oncc1C(=O)Nc1ccc(C(F)(F)F)cc1, the outcome is reported as “inactive”. CC(C)c1ccc2cc(C(C)C)ccc2c1 was tested, and the AC50 was 64.6 µM (active). C=CC(=O)OCCOC(=O)C=C was tested, and the outcome was “inactive”. CCCCCCCCCCCCCOP(=O)(O)O was tested, and the outcome was “inactive”.
